Screening results as filed in PubChem.
PRC2 inh: EZH2/PRC2 methyltransferase inhibitors, primary screen, biochemical, DELFIA time-resolved fluorescence, single point; inhibition, % at 12.5 µM; Histone-lysine N-methyltransferase EZH2 (Homo sapiens), Q15910; PRC2 H3K27 methylation, DELFIA TRF, 1 h; hit rate 0.35% among 57,000; AID 651548, 2012;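 active = mean inhibition of replicates at least 50% and every single replicate also reaching 50%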;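 note: dimethyl H3K27 on biotinylated H3 21-44 peptide detected by antibody; plate controls were median neutral control wells for no effect and median positive control wells for full effect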
Target sequence (Q15910 whole entry, looked up): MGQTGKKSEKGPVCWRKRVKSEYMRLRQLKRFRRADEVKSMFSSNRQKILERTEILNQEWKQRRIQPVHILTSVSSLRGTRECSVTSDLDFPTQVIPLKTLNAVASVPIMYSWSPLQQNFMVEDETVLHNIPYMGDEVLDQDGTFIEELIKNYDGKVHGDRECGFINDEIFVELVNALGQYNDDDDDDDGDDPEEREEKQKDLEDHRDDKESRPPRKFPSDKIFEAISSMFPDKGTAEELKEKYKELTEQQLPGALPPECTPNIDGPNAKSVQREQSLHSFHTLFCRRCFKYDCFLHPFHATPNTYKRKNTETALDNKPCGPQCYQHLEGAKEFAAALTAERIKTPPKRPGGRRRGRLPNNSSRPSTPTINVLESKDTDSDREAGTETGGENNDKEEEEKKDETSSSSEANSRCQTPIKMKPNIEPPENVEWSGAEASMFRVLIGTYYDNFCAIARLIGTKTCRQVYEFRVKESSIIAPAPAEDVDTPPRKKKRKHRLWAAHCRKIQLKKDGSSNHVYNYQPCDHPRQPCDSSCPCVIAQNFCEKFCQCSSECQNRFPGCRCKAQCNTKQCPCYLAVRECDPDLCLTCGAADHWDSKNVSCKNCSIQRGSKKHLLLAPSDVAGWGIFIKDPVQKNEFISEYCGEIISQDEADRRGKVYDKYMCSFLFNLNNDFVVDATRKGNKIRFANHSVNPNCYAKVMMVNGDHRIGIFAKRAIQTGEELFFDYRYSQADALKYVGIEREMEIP
* = called active by the depositor. Many of the other results were omitted from the sample, so hits are more common in it than they were.

SMILES	PRC2 inh
CC(C)(c1ccc(NS(=O)(=O)C(F)(F)F)cc1)c1ccc(C(C)(C)c2cccc(NS(=O)(=O)C(F)(F)F)c2)cc1	52*
COc1ccc(-c2nc(SCC(=O)Nc3cccc(C(F)(F)F)c3)n[nH]2)cc1	19
CC(C)CC#Cc1ccc2c(c1)O[C@H](CN(C)Cc1ccc(C(=O)O)cc1)[C@@H](C)CN([C@H](C)CO)S2(=O)=O	70*
C/C=C/c1cnc2c(c1)C(=O)N([C@@H](C)CO)C[C@H](C)[C@H](CN(C)S(=O)(=O)c1ccccc1F)O2	-6
CCCNC(=O)N1C[C@H](C)[C@H](OC)CN(C)C(=O)c2cc(NS(C)(=O)=O)ccc2OC[C@H]1C	-11
COC(=O)C1=CO[C@@H](O[C@@H]2O[C@H](CO)[C@@H](O)[C@H](O)[C@H]2O)C2C1CCC2(C)O (stereo not given in full)	18
COc1c(OC2OC(CO)C(O)C(O)C2O)ccc(O)c1C(=O)OCc1ccccc1O[C@@H]1O[C@H](CO)[C@@H](O)[C@H](O)[C@H]1O (stereo not given in full)	18
CO[C@H]1CN(C)C(=O)c2cc(NC(=O)C3CCC3)ccc2OC[C@@H](C)N(C)C[C@@H]1C	6
N#C/C(=C/c1ccc(O)c(O)c1)C(=O)Nc1ccccc1	18
Clc1ccc(CSc2nnc(-c3ccco3)n2Cc2ccco2)c(Cl)c1	45
COc1ccc(/C=N/NC(=O)c2ccc(C(=O)NO)cc2)c(OC)c1	-1
CCCNC(=O)C[C@@H]1C[C@H]2c3cc(NC(=O)CC4CC4)ccc3O[C@H]2[C@H](CO)O1	7
C[C@@H]1CN([C@@H](C)CO)C(=O)Cc2cc(NC(=O)Nc3ccc4c(c3)OCO4)ccc2O[C@@H]1CN(C)Cc1ccccc1	-14
CCCN(C)C[C@H]1OCCCC[C@@H](C)Oc2ccc(NS(C)(=O)=O)cc2C(=O)N([C@@H](C)CO)C[C@H]1C	-10
C[C@@H]1CN([C@@H](C)CO)S(=O)(=O)c2ccc(C3=CCCCC3)cc2O[C@@H]1CN(C)Cc1ccccc1	27
O=C(O)CCCCCC(=O)N/N=C/c1ccc(N(c2ccccc2)c2ccccc2)cc1	61*
C[C@H]1CN([C@@H](C)CO)C(=O)Cc2cc(NC(=O)Nc3ccccc3)ccc2O[C@H]1CN(C)S(=O)(=O)c1ccc(F)cc1	-8
CO[C@@H]1CN(C)C(=O)c2ccc(NC(C)=O)cc2OC[C@@H](C)N(Cc2ccc(F)cc2)C[C@H]1C	0
CC(C)NC(=O)N(C)C[C@H]1OCCCC[C@@H](C)Oc2ccc(NC(=O)CCC(F)(F)F)cc2C(=O)N([C@@H](C)CO)C[C@@H]1C	-8
COC(=O)C[C@@H]1C[C@@H]2c3cc(NC(=O)C4CCOCC4)ccc3O[C@@H]2[C@@H](CO)O1	-2
CCOc1ccccc1C(=O)Nc1ccc(S(=O)(=O)Nc2nc(C)cc(C)n2)cc1	-4
Cc1cc(C)nc(NS(=O)(=O)c2ccc(NC(=O)c3ccc(-c4ccccc4)cc3)cc2)n1	56*
C[C@@H]1CCCCO[C@H](CN(C)C(=O)Nc2ccc3c(c2)OCO3)[C@H](C)CN([C@H](C)CO)C(=O)c2cc(N(C)C)ccc2O1	-4
COC(=O)CCCCCCC(=O)N/N=C/c1ccc(OCCO)cc1	18
N#CC(C#N)=C(N)/C(C#N)=C/c1cc(O)c(O)c(O)c1	28
SMILES	PRC2 inh
C[C@@H]1CN([C@@H](C)CO)C(=O)Cc2cc(N(C)C)ccc2O[C@@H]1CN(C)S(=O)(=O)c1cn(C)cn1	9
CCOC(=O)c1c(-c2ccc(Cl)cc2)csc1NC(=O)C1CCCCC1C(=O)O (stereo not given)	58*
CC(C)(C)c1ccc(OCC(=O)Nc2ccc(C(=O)Nc3ccccc3C(=O)O)cc2)cc1	64*
COc1cc(O)c2c(=O)c(OC)c(-c3cc(O)c(OC)c(OC)c3)oc2c1	-17
CC(C)NC(=O)N[C@H]1C=C[C@@H](CC(=O)NCCN2CCCC2)O[C@H]1CO	6
O=C(CCCCC(=O)N/N=C/c1ccc(O)c(O)c1O)NO	76*
CNC[C@@H]1Oc2c(NC(=O)C3CCOCC3)cccc2C(=O)N([C@H](C)CO)C[C@H]1C	-3
COc1cc(Br)cc(/C=N/NC(=O)c2ccccc2O)c1O	5
COc1c2ccoc2cc2oc(=O)ccc12	52*
O=c1c(O)c(-c2ccc(O)c(O)c2)oc2cc(O)cc(O)c12	62*
C[C@@H]1O[C@@H](O[C@H]2[C@H](Oc3cc(O)c4c(c3)O[C@H](c3ccc(O)c(O)c3)CC4=O)O[C@H](CO)[C@@H](O)[C@@H]2O)[C@H](O)[C@H](O)[C@H]1O	4
CN(C)CCCNC(=O)C[C@@H]1C=C[C@@H](NC(=O)Cc2cccnc2)[C@H](CO)O1	12
COc1ccc(-c2nc(SCC(=O)Nc3ccc(Cl)cc3)[nH]c(=O)c2C#N)cc1	29
O=C(CCCCC(=O)N/N=C/c1ccc(-c2ccccc2)c(F)c1)NO	-12
CN1N=C(c2coc3ccccc23)CC1(O)C(F)(F)F (stereo not given)	-2
O=C(O)CCCCCC(=O)N/N=C/c1ccccc1	0
Cc1cc(C)nc(NS(=O)(=O)c2ccc(NC(=O)c3ccc(C(=O)c4ccccc4)cc3)cc2)n1	7
O=C(CCCCCC(=O)N/N=C/c1cc(O)ccc1O)NO	0
O=C(C[C@@H]1C[C@H]2c3cc(NC(=O)C4CCOCC4)ccc3O[C@H]2[C@@H](CO)O1)NCC1CC1	1
COc1ccc(-n2c(C)c(C(C)=O)c3cc(OCC(N)=O)ccc32)cc1	24
CCOC(=O)c1c(NC(=O)C2CC(Cl)=CCC2C(=O)O)sc2c1CC(C)CC2 (stereo not given)	25
COCC(=O)N(C)C[C@H]1Oc2cc(C#Cc3ccccc3)ccc2S(=O)(=O)N([C@H](C)CO)C[C@@H]1C	-2
O=C(NO)c1ccc(C(=O)N/N=C/c2ccc(O)c(O)c2O)cc1	89*
C[C@@H]1O[C@@H](Oc2ccc(C3Oc4cc(O)cc(O)c4C(=O)C3O)cc2O)[C@H](O)[C@H](O)[C@H]1O (stereo not given in full)	97*
CCC(=O)N[C@@H]1C=C[C@H](CC(=O)NCc2ccc(OC)cc2)O[C@H]1CO	8
SMILES	PRC2 inh
C[C@@H]1CN([C@H](C)CO)C(=O)c2cccc(NC(=O)CCCCCC(=O)Nc3ccccc3N)c2O[C@H]1CN(C)C(=O)Nc1ccc(C(F)(F)F)cc1	-32
CCCC(=O)Nc1ccc2c(c1)OC[C@H](C)N(C(=O)c1ccccn1)C[C@@H](C)[C@@H](OC)CN(C)C2=O	-25
O=C(CSc1nc(-c2ccccc2)cc(=O)[nH]1)Nc1cc(C(F)(F)F)ccc1Cl	64*
C[C@H](CO)N1C[C@H](C)[C@@H](CN(C)Cc2ccc(F)cc2)Oc2cc(Br)ccc2S1(=O)=O	58*
O=C(O)C12CC3CC(C1)CC(n1ncc(NCc4ccc(F)cc4)c(Cl)c1=O)(C3)C2	16
COCC(=O)N[C@H]1CC[C@H](CC(=O)N2CCCCC2)O[C@@H]1CO	17
CC(C)(C)n1nc(-c2cccc3ccccc23)c2c(N)ncnc21	-12
CCCCCCCCc1ccc(-c2ccc(C(=O)O)cc2)cc1	72*
O=C(C[C@H]1C=C[C@H](NC(=O)CCN2CCCCC2)[C@@H](CO)O1)Nc1nccs1	25
Cc1ccc(OC(=O)N(C)C[C@@H]2OCc3ccccc3-c3ccccc3C(=O)N([C@H](C)CO)C[C@H]2C)cc1	-7
C[C@@H]1CN([C@H](C)CO)S(=O)(=O)c2ccc(/C=C/c3ccccc3)cc2O[C@H]1CN(C)Cc1ccccc1	10
O=C(NO)c1ccc(C(=O)N/N=C/c2ccccc2C(=O)O)cc1	5
